{"source": "paper PMC13083723", "about": "(Patterns, 2026)", "note": "The campaign covered roughly 5,400 compounds. About 190 (3.5%) showed an effect of 50% or more. What follows is part of a selection rich in strong results, with near analogues and random picks from the rest.", "data": [{"system": "Vero-E6", "assay": "primary screen, phospholipidosis by LipidTOX staining; higher = more effect of the substance", "conditions": "10 µM", "in_short": "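Single-concentration screen at 10 μM, with DMSO 0.1 v/v % and amiodarone 10 μM as controls. Read-out is LipidTOX Red phospholipid staining, which tolerates aldehyde fixation, in Vero-E6 cells.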", "units": {"result_ITMP": "%"}, "values": [{"smiles": "Cc1cc(N2CCOCC2)cc2nc(-c3c(NC[C@@H](O)c4cccc(Cl)c4)cc[nH]c3=O)[nH]c12", "result_ITMP": -0.86}, {"smiles": "CCCCCC(O)CCCC(=O)[O-]", "note": "(stereo not drawn)", "result_ITMP": -2.69}, {"smiles": "O=C(O)[C@@H]1C[C@@H](C2CCCCC2)CN1C(=O)CP(=O)(O)CCCCc1ccccc1", "result_ITMP": -0.11}, {"smiles": "O=C1[N-]C(=O)C(c2ccccc2)(c2ccccc2)N1", "result_ITMP": -1.89}, {"smiles": "CCCCN1CCC(CCC(=O)c2cc(Cl)c(N)cc2OC)CC1", "result_ITMP": 5.01}, {"smiles": "C[C@@]12C[C@@]3(O)O[C@@H](O1)[C@]1(COC(=O)c4ccccc4)[C@H]3C[C@@]12O[C@@H]1O[C@H](CO)[C@@H](O)[C@H](O)[C@H]1O", "result_ITMP": -5.49}, {"smiles": "CCN(CCO)CCCC(C)Nc1ccnc2cc(Cl)ccc12", "note": "(stereo not drawn)", "result_ITMP": 1.54}, {"smiles": "COc1cccc(CCc2ccccc2OCC[C@@H]2C[C@@H](O)CN2C)c1", "result_ITMP": 90.4}, {"smiles": "CC(=O)c1ccc2c(c1)N(CCCN1CCC(CCO)CC1)c1ccccc1S2", "result_ITMP": 50.4}, {"smiles": "CCNC(=O)CCC(N)C(=O)O", "note": "(stereo in doubt)", "result_ITMP": -4.2}, {"smiles": "Oc1ccc2c3c1OC1C(O)CCC4(O)C(C2)N(CC2CCC2)CCC314", "note": "(stereo not drawn)", "result_ITMP": 1.96}, {"smiles": "NS(=O)(=O)NCCNc1nonc1/C(=N\\c1ccc(F)c(Br)c1)NO", "result_ITMP": -3.83}, {"smiles": "C[C@H](Nc1ncnc2[nH]cnc12)c1cc2ccc(F)cc2nc1-c1ccccn1", "note": "[R4A_0002240_001 / SPE_K21077415]", "result_ITMP": -0.96}, {"smiles": "O=C(O)CCc1ccc(NCc2cccc(Oc3ccccc3)c2)cc1", "result_ITMP": -4.86}, {"smiles": "O=C(Nc1ccc(CN2CCOCC2)cc1)c1ccc(-c2cccc(Cl)c2)o1", "result_ITMP": 56.3}, {"smiles": "NC(=O)C1=CN([C@@H]2O[C@H](COP(=O)([O-])OP(=O)([O-])OC[C@H]3O[C@@H](n4cnc5c(N)ncnc54)[C@H](O)[C@@H]3O)[C@@H](O)[C@H]2O)C=CC1", "result_ITMP": -10.8}, {"smiles": "Cc1ccc(CC2(O)CCN(CCOc3ccc(O)cc3)CC2)cc1", "result_ITMP": -3.85}, {"smiles": "COc1ccc2c(c1)c(C1=C(c3c[nH]c4ccccc34)C(=O)NC1=O)cn2CCCN(C)C", "result_ITMP": 120}, {"smiles": "C[C@@H](Oc1cc(-n2cnc3ccc(CN4CCN(C)CC4)cc32)sc1C(N)=O)c1ccccc1C(F)(F)F", "result_ITMP": 75.1}, {"smiles": "C[C@]12CCC(=O)C=C1CC[C@@H]1[C@@H]2[C@@H](O)C[C@]2(C)C(=O)CC[C@@H]12", "result_ITMP": -4.8}, {"smiles": "Cc1ccc(C(=O)N(CCCN)[C@@H](c2nc3cc(Cl)ccc3c(=O)n2Cc2ccccc2)C(C)C)cc1", "result_ITMP": 75.7}, {"smiles": "CN1CCC(=C2c3ccccc3C=Cc3ccccc32)CC1", "result_ITMP": 77.3}, {"smiles": "c1ccc2nc(N3CCNCC3)ccc2c1", "result_ITMP": 9.23}, {"smiles": "COc1cc(C(=O)NC2CCN(C)CC2)c(F)cc1Nc1ncc2c(n1)N(C1CCCC1)CC(F)(F)C(=O)N2C", "result_ITMP": 69.4}, {"smiles": "COCc1nc2c(=O)n(C)c(=O)n(CC(C)C)c2[nH]1", "result_ITMP": -0.95}, {"smiles": "CC1(C)S[C@@H]2[C@H](NC(=O)C(C(=O)[O-])c3ccsc3)C(=O)N2[C@H]1C(=O)[O-]", "note": "(stereo partly drawn)", "result_ITMP": -2.7}, {"smiles": "OCCOCCN1CCN(C2=Nc3ccccc3Sc3ccccc32)CC1", "result_ITMP": 22.1}, {"smiles": "C=CCN1CC[C@@]2(C)c3cc(O)ccc3C[C@H]1[C@H]2C", "result_ITMP": -0.02}, {"smiles": "COc1cc(NC(=O)c2ccc(-c3ccc(Cl)cc3)o2)cc(OC)c1", "result_ITMP": 2.29}, {"smiles": "CCCC(=O)Nc1ncnc2c1ncn2C1O[C@@H]2COP(=O)([O-])O[C@H]2[C@H]1OC(=O)CCC", "note": "(stereo partly drawn)", "result_ITMP": -5.79}, {"smiles": "O=C([O-])c1nc(=O)[nH]c(=O)[nH]1", "result_ITMP": -2.23}, {"smiles": "Cc1ccc(S(=O)(=O)[N-]Cl)cc1", "result_ITMP": -2.26}, {"smiles": "CN1CCC(=C2c3ccccc3CC(=O)c3sccc32)CC1", "result_ITMP": 29}, {"smiles": "CNC(=O)CN1CCC(Oc2cc3c(Nc4cccc(Cl)c4F)ncnc3cc2OC)CC1", "result_ITMP": 27.2}, {"smiles": "CCCCCN(C)CCC(O)(P(=O)([O-])O)P(=O)(O)O", "result_ITMP": 3.23}, {"smiles": "Cc1ccccc1N(C)C(=O)c1ccc(S(=O)c2nccs2)c([N+](=O)[O-])c1", "note": "(stereo not drawn)", "result_ITMP": 70.1}, {"smiles": "Cc1cc(CN)cc(C)c1NC(=O)c1ccc(-c2cc(Cl)ccc2Cl)o1", "result_ITMP": 36.2}, {"smiles": "CC(Cc1cccc(C(F)(F)F)c1)NCCOC(=O)c1ccccc1", "note": "(stereo not drawn)", "result_ITMP": 6.92}, {"smiles": "O=C([O-])CN1CCN(CC(=O)[O-])CCN(C(CO)C(O)CO)CCN(CC(=O)[O-])CC1.[Gd+3]", "note": "(stereo not drawn)", "result_ITMP": -1.16}, {"smiles": "CN1CCN(C2=Nc3ccccc3Sc3ccc(Cl)cc32)CC1", "result_ITMP": 26.7}, {"smiles": "O=S(=O)([O-])CCCS(=O)(=O)[O-]", "result_ITMP": -2.16}, {"smiles": "O=C(NO)c1ccc(O)c(O)c1", "result_ITMP": -2.75}, {"smiles": "CC1(C)[C@@H]2C[C@@H](O)[C@@](C)(O)[C@H]1C2", "result_ITMP": -10.7}, {"smiles": "C=CC(=O)Nc1cccc(Oc2nc(Nc3ccc(N4CCN(C)CC4)cc3OC)ncc2Cl)c1", "result_ITMP": -1.32}, {"smiles": "CN[C@@H]1C[C@@H](c2ccc(Cl)c(Cl)c2)c2ccccc21", "result_ITMP": 71.1}, {"smiles": "N=C(N)SCc1ccc(B(O)O)cc1", "result_ITMP": -0.1}, {"smiles": "COc1ccc(/C=C\\c2cc(OC)c(OC)c(OC)c2)cc1OP(=O)([O-])[O-]", "result_ITMP": 11.6}, {"smiles": "C[C@@H]1CCO[C@H]2Cn3cc(C(=O)NCc4ccc(F)cc4F)c(=O)c(O)c3C(=O)N12", "result_ITMP": -4.23}, {"smiles": "C=C1C(=O)O[C@@H]2[C@H]3C(C)=CC[C@@]34O[C@@]4(C)CC[C@@H]12", "result_ITMP": 2.15}, {"smiles": "O=C(C1CCCCC1)N1CC(=O)N2CCc3ccccc3C2C1", "note": "(stereo not drawn)", "result_ITMP": -5.83}, {"smiles": "CC[C@@H]1C(=O)N(C)c2cnc(Nc3ccc(C(=O)NC4CCN(C)CC4)cc3OC)nc2N1C1CCCC1", "result_ITMP": 66.8}, {"smiles": "Clc1ccccc1CNC[C@H]1CC[C@H](CNCc2ccccc2Cl)CC1", "result_ITMP": 111}, {"smiles": "COc1ccc2c(c1)CN(C)CC2c1ccc(Cl)c(Cl)c1", "note": "(stereo not drawn)", "result_ITMP": 12.7}, {"smiles": "CN1CCC(Nc2ncc3ncnc(Nc4ccc(F)c(Cl)c4)c3n2)CC1", "result_ITMP": 76.5}, {"smiles": "C[C@@H](NCCCc1cccc(C(F)(F)F)c1)c1cccc2ccccc12", "result_ITMP": 61.8}, {"smiles": "CC(C)C[C@H](NC(=O)CNC(=O)[C@H](Cc1ccc(O)cc1)NC(=O)[C@H](CO)NC(=O)[C@H](Cc1c[nH]c2ccccc12)NC(=O)[C@H](Cc1c[nH]cn1)NC(=O)[C@@H]1CCC(=O)N1)C(=O)N[C@@H](CCCNC(=N)N)C(=O)N1CCC[C@H]1C(=O)NCC(N)=O", "result_ITMP": 1.23}, {"smiles": "CC(C)c1ccc(C(=O)c2cccs2)c(SCCCCCCCCN(C)C)n1", "result_ITMP": 77}, {"smiles": "CC(C)Cc1ccc(C(C)C(=O)O)cc1", "note": "(stereo not drawn) [R4A_0001344_001 / SPE_M64062803]", "result_ITMP": -5.52}, {"smiles": "C[N+]1([O-])[C@@H]2C[C@@H](OC(=O)[C@H](CO)c3ccccc3)C[C@H]1[C@@H]1O[C@@H]12", "note": "(stereo partly drawn)", "result_ITMP": -4.04}, {"smiles": "CN1CCN2c3ccccc3Cc3ccccc3C2C1", "note": "(stereo not drawn)", "result_ITMP": 15.9}, {"smiles": "CC(C)[C@H]1c2ccc(F)cc2CC[C@@]1(CCN(C)CCCc1nc2ccccc2[nH]1)OC(=O)C1CC1", "result_ITMP": 68.1}, {"smiles": "O=C(O)COc1ccc(C(=O)c2cccs2)c(Cl)c1Cl", "result_ITMP": -7.59}, {"smiles": "CCN1CCN(C(=O)NC(C(=O)N[C@@H]2C(=O)N3[C@@H]2SC(C)(C)[C@@H]3C(=O)[O-])c2ccccc2)C(=O)C1=O", "note": "(stereo partly drawn)", "result_ITMP": -2.05}, {"smiles": "O=C(O)c1cnn(-c2nc3cc(Cl)c(OC(F)(F)F)cc3[nH]2)c1", "result_ITMP": -2.3}, {"smiles": "C[C@]12CC[C@H]3[C@@H](CCC4=CC(=O)CC[C@@H]43)[C@@H]1CC[C@@H]2O", "result_ITMP": -1.6}, {"smiles": "O=C(Nc1ccccc1)OCC(CN1CCCCC1)OC(=O)Nc1ccccc1", "note": "(stereo not drawn)", "result_ITMP": 54.4}, {"smiles": "C[C@H](N)C(=O)N[C@@]1(C(=O)O)C[C@@H](Sc2nnc[nH]2)[C@H]2[C@H](C(=O)O)[C@H]21", "result_ITMP": -1.74}, {"smiles": "COc1cccc(C(=O)CCN[C@@H](C)[C@H](O)c2ccccc2)c1", "result_ITMP": 1.52}, {"smiles": "C[C@@H]([C@H](C)O)[C@H](N)C(=O)O", "result_ITMP": 0.75}, {"smiles": "COc1cc(N2CCC(N3CCN(C)CC3)CC2)ccc1Nc1ncc(Cl)c(Nc2ccccc2S(=O)(=O)C(C)C)n1", "result_ITMP": -2.93}, {"smiles": "COc1ccc2c3c([nH]c2c1)[C@H](CC(C)C)N1C(=O)[C@H](CCC(=O)OC(C)(C)C)NC(=O)[C@@H]1C3", "result_ITMP": -1.42}, {"smiles": "C=CC(=O)Nc1cccc(Oc2nc(Nc3ccc(N4CCN(C)CC4)cc3)nc3ccsc23)c1", "result_ITMP": 37.8}, {"smiles": "CCNC(=O)c1noc(-c2cc(C(C)C)c(O)cc2O)c1-c1ccc(CN2CCOCC2)cc1", "result_ITMP": -0.23}, {"smiles": "CC(C)(C)/[N+]([O-])=C/c1ccc(S(=O)(=O)[O-])cc1S(=O)(=O)[O-]", "result_ITMP": -0.44}, {"smiles": "Cn1nnnc1SCC1=C(C(=O)[O-])N2C(=O)[C@@H](NC(=O)[C@H](O)c3ccccc3)[C@H]2SC1", "result_ITMP": -1.4}]}]}
